Many of the other results were omitted from the sample, so hits are more common in it than they were.
CHX counter – counter-screen for Shiga toxin inhibitors: cycloheximide protein synthesis inhibition | cell reporter, cycloheximide protein synthesis inhibition counterscreen | 300,000 tested, 12% active | max response, %; in the data active means max response mostly above about 13%, no sharp cut-off; inactive means mostly below about 14%; further: read at 38.3 µM for the half of the compounds with a filed dose; 0% is about no effect
Shiga toxin inh – blocks Shiga toxin action in Vero cells. inhibition, % at 38.7 µM. Vero cells, Shiga toxin protein synthesis inhibition reporter. 290,000 tested, 9.2% active; in the data active means inhibition mostly above about 28%, no sharp cut-off; inactive means mostly below about 43%; further: 0% is about no effect
SARS PLP yeast – SARS-CoV PLP inhibition in yeast | S. cerevisiae expressing SARS-CoV PLpro, growth rescue | Potency, µM (titrated, usually from 32.9 µM), for inactives: at the top dose activity, positive = growth rescue, hits mostly activators | 330,000 tested, 0.19% active | AID 485353; calls by dose curve; further: potency means the concentration at half of the fitted maximal effect; 0% is about no effect; nearly all actives have a fitted effect of over 55% in size
LmPK inh – inhibitors of Leishmania mexicana pyruvate kinase. Q27686. purified LmPK, Kinase-Glo ATP luminescence, 1 h. Potency, µM (series often up to 57.5 µM), inactives show at the top dose activity change, negative = inhibition, actives largely listed as inhibitors. 290,000 tested, 0.37% active. AID 1721; further: potency means the concentration at half of the fitted maximal effect; on the % scale 0 is the no-effect control and ±100 the full control effect
Target sequence (Q27686 whole entry, looked up): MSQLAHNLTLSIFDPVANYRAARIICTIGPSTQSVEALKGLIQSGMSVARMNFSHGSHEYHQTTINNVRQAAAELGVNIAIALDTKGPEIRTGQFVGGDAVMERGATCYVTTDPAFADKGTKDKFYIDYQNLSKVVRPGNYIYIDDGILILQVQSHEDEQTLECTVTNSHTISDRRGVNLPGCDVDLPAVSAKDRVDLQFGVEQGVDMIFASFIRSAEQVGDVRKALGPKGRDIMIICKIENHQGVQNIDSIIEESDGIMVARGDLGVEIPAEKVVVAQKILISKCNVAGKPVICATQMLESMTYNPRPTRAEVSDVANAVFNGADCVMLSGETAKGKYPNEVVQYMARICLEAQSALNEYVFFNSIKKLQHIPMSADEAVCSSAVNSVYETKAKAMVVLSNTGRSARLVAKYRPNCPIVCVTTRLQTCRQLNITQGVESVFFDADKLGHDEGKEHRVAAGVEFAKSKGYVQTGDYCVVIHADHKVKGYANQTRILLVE
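Pyruvate kinase activity monitored as ATP production (luciferase luminescence). Conditions: 0.1 nM enzyme, 0.5 mM PEP, 0.1 mM ADP, 1 h, RT; normalized against uninhibited and no-enzyme wells.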
NS1 function inh – influenza NS1 inhibition; Potency, µM (series often up to 46.1 µM), for inactives: at the highest dose activity, positive = more growth; 270,000 tested, 0.4% active; calls by dose curve; further: potency means the concentration at half of the fitted maximal effect; actives are rising curves; nearly all actives have a fitted effect of over 50% in size
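A cell-based growth assay was used: compounds that relieve NS1-induced slow growth of budding yeast raise OD600. Assay medium was yeast nitrogen base with ammonium sulphate and -URA supplement, pH 6.0, with 2% galactose.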
TbPYK inhibitor – T. brucei pyruvate kinase inhibition | Q57TT1 | TbPYK enzyme, Kinase-Glo Plus ATP luminescence, 45 min | Potency, µM (titrated, usually from 76.8 µM), for inactives: at the highest dose activity, negative = inhibition, usual class: inhibitors | 410,000 tested, 0.12% active | AID 624173; further: potency means the concentration at half of the fitted maximal effect; on the % scale 0 is the no-effect control and ±100 the full control effect; nearly all actives have a fitted effect of over 50% in size
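Activity of T. brucei pyruvate kinase was followed by Kinase-Glo Plus luminescence after the enzyme reacted 45 min at room temperature with 130 uM ADP (final) and substrate. Test compounds were added before ADP at multiple concentrations.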
* = called active by the depositor. Unless noted, the call rests on the fitted dose curve; in most records, active means well fitted curve in the direction sought with a large enough effect; inconclusive means small, poorly fitted or top-dose-only effect, or another doubt; inactive means no such curve, though single readings can be large; an effect the other way counts as inactive or inconclusive.

Results for CN(Cc1cccs1)C(=O)c1ccc(S(=O)(=O)NCc2ccco2)cc1 ?
CHX counter: 26.9*; Shiga toxin inh: 25.6; SARS PLP yeast: 0.4%; LmPK inh: 0.1%; NS1 function inh: -8.8%; TbPYK inhibitor: 2.6%

Results for S=c1[nH]nc(Cc2cccs2)n1-c1ccccc1Cl ?
CHX counter: -1.1; Shiga toxin inh: -7.6; SARS PLP yeast: -0.5%; LmPK inh: 10µM*; NS1 function inh: -3.3%; TbPYK inhibitor: inconclusive

How did CC(/C=C/c1ccccc1)=N\NC(=O)c1ccc(Br)cc1 do in these assays?
CHX counter: -3.7; Shiga toxin inh: 16.0; SARS PLP yeast: 1.1%; LmPK inh: -10.8%; TbPYK inhibitor: -2.7%

How did COc1ccc(/C=C(\NC(=O)c2ccccc2)C(=O)NCc2ccco2)cc1OC do in these assays?
CHX counter: -1.2; Shiga toxin inh: 16.2; SARS PLP yeast: -0.5%; LmPK inh: -1.9%; NS1 function inh: 10.7%; TbPYK inhibitor: 0.6%

Results for CC[C@H](CO)Nc1nc(Nc2cccc(Cl)c2)c2ncn(C(C)C)c2n1 ?
CHX counter: 10.0*; Shiga toxin inh: 22.0; SARS PLP yeast: -0.9%; LmPK inh: 2.2%; NS1 function inh: -0.9%; TbPYK inhibitor: 6.2%

What do the screens show for `O=C(COC(=O)CNC(=O)c1ccco1)Nc1ncc(Cl)cc1Cl`?
SARS PLP yeast: -4.7%; TbPYK inhibitor: -10.2%

What do the screens show for `CC(C)Oc1cccc(-c2cc(C(=O)N3CCN(S(C)(=O)=O)CC3)c3ccccc3n2)c1`?
CHX counter: 36.7*; Shiga toxin inh: 57.5; SARS PLP yeast: -0.1%; LmPK inh: -2.5%; NS1 function inh: -24.8%; TbPYK inhibitor: -0.6%

How did CCc1ccc(NC(=O)c2ccc(NC(=O)C3CCCO3)cc2)cc1 (configuration not stated) do in these assays?
CHX counter: 14.0*; Shiga toxin inh: 56.2*; SARS PLP yeast: -4.6%; LmPK inh: -14.2%; NS1 function inh: -13.9%; TbPYK inhibitor: 2.0%

What do the screens show for `Clc1ccc(-c2csc(N3CCCCCC3)n2)cc1`?
CHX counter: 21.8*; Shiga toxin inh: 57.3; SARS PLP yeast: -7.4%; LmPK inh: 1.1%; NS1 function inh: 7.0%; TbPYK inhibitor: 0.1%

What do the screens show for `CCSc1nn2c(=O)c3ccccc3nc2s1`?
CHX counter: 47.6*; Shiga toxin inh: 85.4*; SARS PLP yeast: -0.6%; LmPK inh: inconclusive; NS1 function inh: -19.8%; TbPYK inhibitor: -12.1%

Results for CC1CN=C(Nc2cccc3ccccc23)S1 (configuration not stated) ?
CHX counter: 18.5*; Shiga toxin inh: 37.0; SARS PLP yeast: 4.9%; LmPK inh: 1.4%; NS1 function inh: -13.8%; TbPYK inhibitor: 2.4%

How did CCCCn1c(O)c(C(CC)=Nc2cccc(C(=O)O)c2)c(=O)[nH]c1=O do in these assays?
CHX counter: 0.6; Shiga toxin inh: 8.5; SARS PLP yeast: 4.8%; LmPK inh: 5.1%; NS1 function inh: -14.1%; TbPYK inhibitor: -2.3%

Results for Cc1occc1-c1nnc(SCC(N)=O)o1 ?
CHX counter: 13.5; Shiga toxin inh: 35.1; SARS PLP yeast: -0.1%; LmPK inh: -2.0%; NS1 function inh: -5.0%; TbPYK inhibitor: -5.6%

How did COc1ccc(NC(=O)c2cccc(NC(=O)C(C)C)c2)c([N+](=O)[O-])c1 do in these assays?
CHX counter: 22.3*; Shiga toxin inh: 22.4*; SARS PLP yeast: -0.9%; LmPK inh: -1.2%; NS1 function inh: 0.1%; TbPYK inhibitor: 9.2%

Results for NC(=O)c1c(NC(=O)c2ccccc2F)sc2c1CCCC2 ?
CHX counter: 48.9*; Shiga toxin inh: 83.1*; SARS PLP yeast: -7.1%; LmPK inh: -0.7%; NS1 function inh: 6.4%; TbPYK inhibitor: 3.7%

Results for CCCCC[C@H](O)/C=C/[C@H]1CCC(=O)[C@@H]1CCCCCCC(=O)N1CCCCC1CO (some centres not stated) ?
CHX counter: -0.8; Shiga toxin inh: -11.2; SARS PLP yeast: -2.0%; LmPK inh: 5.8%; NS1 function inh: 7.7%; TbPYK inhibitor: -0.8%

How did COc1ccc(N=N/C(=C\O)C(=O)c2ccco2)cc1 do in these assays?
CHX counter: 39.6*; Shiga toxin inh: 83.5*; SARS PLP yeast: -6.0%; LmPK inh: -2.7%; TbPYK inhibitor: -8.0%

What do the screens show for `Cc1ccc(-n2c(SCC(=O)Nc3ccc4c5c(cccc35)CC4)nc(O)cc2=O)cc1`?
CHX counter: -2.9; Shiga toxin inh: -12.4; SARS PLP yeast: inconclusive; LmPK inh: 2.7%; NS1 function inh: inconclusive; TbPYK inhibitor: -0.5%

Results for CCOC(=O)C(NC(=O)c1ccccc1)=C1CCCCC1 ?
CHX counter: -0.3; Shiga toxin inh: -4.5; SARS PLP yeast: 10.4%; LmPK inh: 2.8%; NS1 function inh: -5.4%; TbPYK inhibitor: -1.8%

What do the screens show for `Cc1cc(C)n(-c2ccc(C(=O)Nc3ccccn3)cc2)n1`?
CHX counter: 38.1*; Shiga toxin inh: 65.0*; SARS PLP yeast: -5.4%; LmPK inh: -26.5%; NS1 function inh: -149.8%; TbPYK inhibitor: 1.1%

How did COC(=O)N1CCC2(CCN(Cc3nccs3)CC2)CC1 do in these assays?
TbPYK inhibitor: 0.2%

What do the screens show for `CC(/C=C/c1ccccc1F)=N\NC(=O)c1ccccc1`?
CHX counter: 55.2*; Shiga toxin inh: 159.8*; SARS PLP yeast: 0.3%; LmPK inh: -4.9%; TbPYK inhibitor: 1.6%

What do the screens show for `Oc1ccc(/C=N/N2CCN(c3ccccn3)CC2)cc1`?
CHX counter: 27.2*; Shiga toxin inh: 101.3*; SARS PLP yeast: 0.7%; LmPK inh: 1.6%; NS1 function inh: -4.2%; TbPYK inhibitor: -1.5%

How did Cc1cccc(-c2nc(C#N)c(N3CCC(C)CC3)o2)c1 do in these assays?
CHX counter: 1.7; Shiga toxin inh: -8.8; SARS PLP yeast: 4.1%; LmPK inh: 4.5%; NS1 function inh: 1.5%; TbPYK inhibitor: -0.5%

How did CN(C)c1nc(SCCOC(=O)c2ccccc2)nc(N(C)C)n1 do in these assays?
CHX counter: -0.4; Shiga toxin inh: 16.1; SARS PLP yeast: -11.2%; LmPK inh: 3.6%; NS1 function inh: -27.5%; TbPYK inhibitor: -10.7%

How did Cc1cccc2nc(CSc3nc4ccccc4o3)cn12 do in these assays?
CHX counter: 49.3*; Shiga toxin inh: active; SARS PLP yeast: -24.8%; LmPK inh: -2.2%; NS1 function inh: -24.1%; TbPYK inhibitor: -7.3%

What do the screens show for `O=C(O)Cc1c[nH]c2ccc(F)cc12`?
NS1 function inh: -3.8%

How did Cc1nn(C)cc1CNC(=O)Nc1ccc(Cl)c(Cl)c1 do in these assays?
CHX counter: 43.6*; Shiga toxin inh: 57.6*; SARS PLP yeast: 0.8%; LmPK inh: 5.8%; NS1 function inh: -55.7%; TbPYK inhibitor: -5.2%

How did CCOC(=O)c1c(C)c(-c2ccccc2)n(CC(=O)Nc2cc(C)cc(C)c2)c1C do in these assays?
TbPYK inhibitor: 1.1%

How did COc1cccc(C2=NOC(C(=O)N3CCN(C(=O)c4ccco4)CC3)C2)c1 (configuration not stated) do in these assays?
CHX counter: -1.9; Shiga toxin inh: 23.1; SARS PLP yeast: 5.1%; LmPK inh: 3.9%; NS1 function inh: 4.8%; TbPYK inhibitor: 1.5%

What do the screens show for `COc1ccc(-c2cc(=O)oc3c(C)c(OC(C)C(=O)Nc4ccc(CN5CCOCC5)cc4)ccc23)cc1` (configuration not stated)?
CHX counter: -1.6; Shiga toxin inh: -4.1; SARS PLP yeast: -3.7%; LmPK inh: 2.5%; NS1 function inh: 4.7%; TbPYK inhibitor: 25.3%

Screening data: PubChem, National Center for Advancing Translational Sciences (NCATS)
